Molecules are shown by their SMILES. Records with an inconclusive call do not appear. Calls of active or inactive are those of the source. Rule for the calls: active = hit-call score of the fitted dose curve at least 0.9, where 1 is the maximum; inconclusive = response in the unintended direction; inactive = score below 0.9.

Chain of Ratio of Nucleoli Translocation and Cytoplasm, AR (gene 367) (P10275 whole entry, looked up): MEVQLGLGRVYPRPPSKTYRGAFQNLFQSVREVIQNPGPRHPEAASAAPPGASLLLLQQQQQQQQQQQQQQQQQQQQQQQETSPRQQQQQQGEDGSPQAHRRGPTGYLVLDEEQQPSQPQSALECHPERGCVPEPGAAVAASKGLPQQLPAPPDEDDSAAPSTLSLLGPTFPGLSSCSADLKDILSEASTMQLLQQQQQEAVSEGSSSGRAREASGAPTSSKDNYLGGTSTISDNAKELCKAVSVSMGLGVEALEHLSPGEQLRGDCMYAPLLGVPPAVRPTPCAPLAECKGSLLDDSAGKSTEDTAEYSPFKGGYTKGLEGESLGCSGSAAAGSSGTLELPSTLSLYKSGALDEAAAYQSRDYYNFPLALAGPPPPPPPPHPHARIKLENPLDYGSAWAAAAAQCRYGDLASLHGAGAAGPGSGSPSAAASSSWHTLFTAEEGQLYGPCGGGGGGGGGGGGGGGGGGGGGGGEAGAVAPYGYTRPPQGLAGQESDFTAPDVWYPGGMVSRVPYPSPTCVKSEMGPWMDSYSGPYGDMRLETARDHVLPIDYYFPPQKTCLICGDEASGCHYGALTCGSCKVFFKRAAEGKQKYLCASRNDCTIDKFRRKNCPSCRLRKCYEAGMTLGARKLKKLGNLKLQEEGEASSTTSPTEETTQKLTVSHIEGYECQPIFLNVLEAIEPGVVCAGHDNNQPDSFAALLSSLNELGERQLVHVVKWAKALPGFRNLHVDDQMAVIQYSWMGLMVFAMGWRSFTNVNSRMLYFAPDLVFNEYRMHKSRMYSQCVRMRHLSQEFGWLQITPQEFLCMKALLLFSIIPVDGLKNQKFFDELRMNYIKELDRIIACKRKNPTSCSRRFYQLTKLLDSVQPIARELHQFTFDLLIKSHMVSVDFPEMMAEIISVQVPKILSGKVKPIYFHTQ

The target of one assay is Ratio of Nucleoli Translocation and Cytoplasm, AR (gene 367) (UniProt P10275). The experiment in a line: UPITT_HCI_U2OS_AR_TIF2_Nucleoli_Cytoplasm_Ratio_Antagonist: University of Pittsburgh U2OS Androgen Receptor-Transcriptional Intermediary Factor 2 (AR-TIF2) Antagonism High Content Imaging Assay for Ratio of Nucleoli Translocation and Cytoplasm (AID 2283999).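 Note: antagonists lower the DHT-driven ratio of nucleolar to cytoplasmic red signal.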 Summed up:
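This antagonist-mode endpoint tracks AR-RFP localisation, the nucleolus-to-cytoplasm intensity ratio, in TIF2-GFP-coexpressing U2OS cells. DMSO stays at or below 0.5%; testing spans 20 uM single-dose and 0.195–50 uM series, with DHT setting the activity baseline.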
For `COc1cc(/C=C/C(=O)CC(=O)/C=C/c2ccc(O)c(OC)c2)ccc1O`, the AC50 was 5.79 µM (active).
Consider `COc1ccc2c(c1)c(CC(=O)O)c(C)n2C(=O)c1ccc(Cl)cc1`, for which the outcome was inactive.
For the compound `COc1cc(-c2nc(NC(=O)c3cc4cc(C)cc(C)c4n3CC(=O)O)sc2CCC2CCCCC2)c(OC)cc1Cl`, the outcome was inactive.
Take `COc1ccc(C)cc1N`: the outcome was inactive.
As for `COc1cc(C=O)ccc1O`, the outcome was inactive.
Regarding `Cc1ccc(C)c(C)c1`, the outcome was inactive.
With `Cc1ccc(N(C)C)cc1`, the result was inactive.
In the case of `Cc1cccc([N+](=O)[O-])c1C`, the result was inactive.
With `Cc1nc(-c2ccc3c(c2)CCN(CCC2CCC(NC(=O)/C=C/c4ccc(F)cc4)CC2)CC3)no1` (stereo unspecified), the outcome was inactive.
Still for that read-out and setting: the value for `O=C(O)Cc1ccccc1Nc1c(Cl)cccc1Cl` was “inactive”; that for `COc1ccc(S(=O)(=O)N2C(=O)[C@@](c3ccccc3OC)(N3C[C@H](O)C[C@H]3C(=O)N(C)C)c3cc(Cl)ccc32)c(OC)c1` was “inactive”; that for `CN[C@H]1CC[C@@H](c2ccc(Cl)c(Cl)c2)c2ccc(S(N)(=O)=O)cc21` was “inactive”.
Regarding `Cc1cccc(C)c1O`, the result was inactive.
`Cc1ccc(C)c(O)c1C`: the result was inactive.
`CCOc1ccc2c(c1)C(C)=CC(C)(C)N2`: the outcome was inactive.
Turning to `CNC(=O)[C@H]1O[C@@H](n2cnc3c(NCc4cc(Cl)ccc4OCc4cc(C)no4)ncnc32)[C@H](O)[C@@H]1N`, the outcome was inactive.
On the same count and under the same terms, in the case of `Cc1cc(NC(=O)C(=O)O)cc(C)c1Oc1ccc(O)c2c1CCC2` it was “inactive”.

For the next assay the target is unchanged. The experiment in a line: UPITT_HCI_U2OS_AR_TIF2_Nucleoli_Cytoplasm_Ratio_Agonist: University of Pittsburgh U2OS Androgen Receptor-Transcriptional Intermediary Factor 2 (AR-TIF2) Agonism High Content Imaging Assay for Ratio of Nucleoli Translocation and Cytoplasm (AID 2284000).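 Note: hits raise the red nucleolar to cytoplasm ratio above vehicle.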 Summed up: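 Human osteosarcoma U2OS line, AR-RFP plus TIF2-GFP; compounds 0.195–50 uM final, 0.5% DMSO. Readout: nucleolar/cytoplasmic RFP ratio by HCI, positive direction vs DMSO baseline.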
As to `COc1cc(/C=C/C(=O)CC(=O)/C=C/c2ccc(O)c(OC)c2)ccc1O`, the result was inactive.
Turning to `COCCOCCOC`, the outcome was inactive.
For `COc1ccc2c(c1)c(CC(=O)O)c(C)n2C(=O)c1ccc(Cl)cc1`, the result was inactive.
Regarding `COc1cc(-c2nc(NC(=O)c3cc4cc(C)cc(C)c4n3CC(=O)O)sc2CCC2CCCCC2)c(OC)cc1Cl`, the result was inactive.
For the compound `Cc1ccc(C)c(C)c1`, the result was inactive.
The same measure, in the same setting: the value for `Cc1ccc(N(C)C)cc1` was “inactive”; that for `Cc1cccc([N+](=O)[O-])c1C` was “inactive”; that for `Cc1nc(-c2ccc3c(c2)CCN(CCC2CCC(NC(=O)/C=C/c4ccc(F)cc4)CC2)CC3)no1` (stereo unspecified) was “inactive”.
On to `O=C(O)Cc1ccccc1Nc1c(Cl)cccc1Cl`, for which the outcome was inactive.
Take `CC(=O)Oc1ccccc1C(=O)O`: the outcome was inactive.
Take `COc1ccc(S(=O)(=O)N2C(=O)[C@@](c3ccccc3OC)(N3C[C@H](O)C[C@H]3C(=O)N(C)C)c3cc(Cl)ccc32)c(OC)c1`: the result was inactive.
`CC(C)(C)c1cc(O)c(C(C)(C)C)cc1O`: the result was inactive.
Regarding `CN[C@H]1CC[C@@H](c2ccc(Cl)c(Cl)c2)c2ccc(S(N)(=O)=O)cc21`, the result was inactive.
Same read-out and setting: in the case of `CCCCCCCCCCC` it was “inactive”; in that of `Cc1ccc(C)c(O)c1C`, “inactive”; in that of `CCOc1ccc2c(c1)C(C)=CC(C)(C)N2`, “inactive”.
As for `CNC(=O)[C@H]1O[C@@H](n2cnc3c(NCc4cc(Cl)ccc4OCc4cc(C)no4)ncnc32)[C@H](O)[C@@H]1N`, the result was inactive.
Consider `Cc1cccc(Nc2cc(Cl)nc(SCC(=O)O)n2)c1C`, for which the result was inactive.
With `Cc1cc(NC(=O)C(=O)O)cc(C)c1Oc1ccc(O)c2c1CCC2`, the result was inactive.

What is called AC50 is the midpoint of the concentration-response curve, whichever way the signal moves.

Values taken from PubChem BioAssay (EPA / NIEHS).
